Assay [1] can be described thus: NCI Yeast Anticancer Drug Screen. Data for the rad50 strain (AID 155).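 Note: 0% = growth of vehicle-only cultures of the same strain.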 The settings on record: S. cerevisiae rad50 strain growth inhibition, stronger effect = higher value. In outline: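 Growth of the mutant yeast was measured after compound exposure and referenced to vehicle-treated cultures.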
The nature of assay [2]: NCI Yeast Anticancer Drug Screen. Data for the mec2-1 strain (AID 157). The settings on record: S. cerevisiae mec2-1 strain, stronger effect = higher value. In outline:
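Each compound was tested on mec2-1 yeast, a strain altered in DNA damage repair or cell cycle control. Growth inhibition is reported relative to vehicle.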

Assay [3] can be described thus: NCI Yeast Anticancer Drug Screen. Data for the sgs1 mgt1 strain (AID 161).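 Note: 0% = growth of cultures given vehicle only.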 The settings on record: S. cerevisiae sgs1 mgt1 strain, stronger effect = higher value. The method, boiled down: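 Inhibition of yeast growth, normalised to vehicle-treated controls, is reported for a strain bearing genetic alterations in DNA damage repair.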
A short description of assay [4]: NCI Yeast Anticancer Drug Screen. Data for the cln2 rad14 strain (AID 165).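 Note: 0% = growth equal to vehicle treated cultures.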 The settings on record: S. cerevisiae cln2 rad14 strain, stronger effect = higher value. The method, boiled down:
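Test compounds were added to cln2 rad14 yeast cultures; inhibition of growth was then determined by comparison with vehicle treatment.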

Assay [5] can be described thus: NCI Yeast Anticancer Drug Screen. Data for the bub3 strain (AID 167). Particulars: S. cerevisiae bub3 mutant strain, stronger effect = higher value. In outline: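 Whole-cell yeast assay. The mutant strain was incubated with compounds, and growth inhibition was determined by comparison with vehicle-treated cells.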
Assay [6] is described as follows: NCI Yeast Anticancer Drug Screen. Data for the mlh1 rad18 strain (AID 175). Particulars: S. cerevisiae mlh1 rad18 strain growth inhibition, stronger effect = higher value. In outline: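 Inhibition values reflect reduced growth of mutant yeast versus vehicle-treated controls following compound exposure; the mutations affect DNA damage repair.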
Where [7] appears, read: at 5.0 µM (retest, dose inferred, filed as 0.5).
Where [8] appears, read: at 50.0 µM (retest, dose inferred, filed as 5.0).

Nine molecules from PubChem BioAssay (NCI) can be followed below.

Molecules are shown by their SMILES. About 79,000 compounds went through this panel and 15% of them were active in at least one assay; those are over-represented in the sample as a whole. A number with no mark means an inactive call. Calls of active or inactive are those of the source. Cut-off read from the data, not from the text of the source: active = growth inhibition above about 70%; inactive = the rest.

With `O=C1C(SCCO)=C(SCCO)C(=O)c2ccccc21`, the growth inhibition in assay [1] (setting [7]) was 8%; in assay [1] (setting [8]), 87% (active); in assay [1] (at 50.0 µM), 87% (active); in assay [2] (setting [7]), 20%; in assay [2] (setting [8]) it was 61%; in assay [2] (at 50.0 µM), 57.5%. The growth inhibition in assay [3] (setting [7]) was 16%; in assay [3] (setting [8]), 66%; in assay [3] (at 50.0 µM), 66.7%; in assay [4] (setting [7]), -4%; in assay [4] (setting [8]) it was 48%; in assay [4] (at 50.0 µM) it was 17.8%. In addition, the growth inhibition in assay [5] (setting [7]) was 44%; in assay [5] (setting [8]) it was 83% (active); in assay [5] (at 50.0 µM), 89.3% (active); in assay [6] (setting [7]), 17%; in assay [6] (setting [8]) it was 77% (active); in assay [6] (at 50.0 µM), 93.7% (active).
As for `CCSc1c2ccccc2nc2c(OC)ccc(OC)c12`, the growth inhibition is 3% in assay [1] (setting [7]); 70% (active) in assay [1] (setting [8]); 88.7% (active) in assay [1] (at 50.0 µM); -3% in assay [2] (setting [7]); 23% in assay [2] (setting [8]); 35.4% in assay [2] (at 50.0 µM). For the same molecule, the growth inhibition is -7% in assay [3] (setting [7]); 30% in assay [3] (setting [8]); 63.1% in assay [3] (at 50.0 µM); -7% in assay [4] (setting [7]); -7% in assay [4] (setting [8]); 48.7% in assay [4] (at 50.0 µM). The growth inhibition in assay [5] (setting [7]) was -7%; in assay [5] (setting [8]), 20%; in assay [5] (at 50.0 µM), 39.4%; in assay [6] (setting [7]), -3%; in assay [6] (setting [8]), 54%; in assay [6] (at 50.0 µM) it was 90.3% (active).
Turning to `ClC1c2ccccc2Cc2cccnc21` (configuration not stated), the growth inhibition in assay [1] (setting [7]) was 21%; in assay [1] (setting [8]), 85% (active); in assay [1] (at 50.0 µM), 75.3% (active); in assay [2] (setting [7]), 11%; in assay [2] (setting [8]) it was 24%; in assay [2] (at 50.0 µM) it was 11.8%. The growth inhibition in assay [3] (setting [7]) is 10%; in assay [3] (setting [8]), 59%; in assay [3] (at 50.0 µM), 12.2%; in assay [4] (setting [7]) it was 4%; in assay [4] (setting [8]), 22%; in assay [4] (at 50.0 µM) it was -5.1%. The growth inhibition in assay [5] (setting [7]) is 7%; in assay [5] (setting [8]) it was 48%; in assay [5] (at 50.0 µM), -6.6%; in assay [6] (setting [7]), 8%; in assay [6] (setting [8]) it was 76% (active); in assay [6] (at 50.0 µM), 23.5%.
For the molecule `N#CS/C=C/SC#N`, the growth inhibition in assay [1] (setting [7]) was 99% (active); in assay [1] (setting [8]) it was 99% (active); in assay [1] (at 50.0 µM), 99.5% (active); in assay [2] (setting [7]), 100% (active); in assay [2] (setting [8]), 100% (active); in assay [2] (at 50.0 µM) it was 99.5% (active). Further, the growth inhibition in assay [3] (setting [7]) was 99% (active); in assay [3] (setting [8]), 99% (active); in assay [3] (at 50.0 µM), 99.5% (active); in assay [4] (setting [7]), 99% (active); in assay [4] (setting [8]) it was 100% (active); in assay [4] (at 50.0 µM), 99.1% (active). Also, the growth inhibition is 100% (active) in assay [5] (setting [7]); 99% (active) in assay [5] (setting [8]); 99% (active) in assay [5] (at 50.0 µM); 99% (active) in assay [6] (setting [7]); 100% (active) in assay [6] (setting [8]); 99.5% (active) in assay [6] (at 50.0 µM).
With `O=C(CC(c1cccnc1)C(C(=O)c1ccc(Cl)cc1)C(CC(=O)c1ccc(Cl)cc1)c1cccnc1)c1ccc(Cl)cc1` (configuration not stated), the growth inhibition in assay [1] (setting [7]) is 80% (active); in assay [1] (setting [8]) it was 92% (active); in assay [1] (at 50.0 µM), 59.3%; in assay [2] (setting [7]) it was 48%; in assay [2] (setting [8]), 95% (active); in assay [2] (at 50.0 µM), 65.2%. The growth inhibition in assay [3] (setting [7]) was 56%; in assay [3] (setting [8]), 96% (active); in assay [3] (at 50.0 µM), 52.2%; in assay [4] (setting [7]), 32%; in assay [4] (setting [8]), 96% (active); in assay [4] (at 50.0 µM) it was 36.9%. In addition, the growth inhibition in assay [5] (setting [7]) is 11%; in assay [5] (setting [8]) it was 92% (active); in assay [5] (at 50.0 µM), 30.8%; in assay [6] (setting [7]) it was 63%; in assay [6] (setting [8]), 93% (active); in assay [6] (at 50.0 µM) it was 87.1% (active).
For the molecule `Nc1ncnc2c1cnn2C1CCCCC1`, the growth inhibition was 3% in assay [1] (setting [7]); 79% (active) in assay [1] (setting [8]); 30.2% in assay [1] (at 50.0 µM); -2% in assay [2] (setting [7]); 46% in assay [2] (setting [8]); 58.8% in assay [2] (at 50.0 µM). The growth inhibition in assay [3] (setting [7]) was 0%; in assay [3] (setting [8]) it was 45%; in assay [3] (at 50.0 µM), 14.9%; in assay [4] (setting [7]) it was -1%; in assay [4] (setting [8]), 68%; in assay [4] (at 50.0 µM), 36.3%. In addition, the growth inhibition in assay [5] (setting [7]) is -2%; in assay [5] (setting [8]), 58%; in assay [5] (at 50.0 µM), 32.7%; in assay [6] (setting [7]) it was 1%; in assay [6] (setting [8]) it was 75% (active); in assay [6] (at 50.0 µM) it was 71.2% (active).
Take `CC1=C(C)C(=O)C2=C(OCCCO2)C1=O`: the growth inhibition in assay [1] (setting [7]) was -9%; in assay [1] (setting [8]), -12%; in assay [1] (at 50.0 µM), -6.55%; in assay [2] (setting [7]) it was 9%; in assay [2] (setting [8]), -19%; in assay [2] (at 50.0 µM) it was -21.1%. Further, the growth inhibition in assay [3] (setting [7]) is -2%; in assay [3] (setting [8]) it was 11%; in assay [3] (at 50.0 µM) it was -0.8%; in assay [4] (setting [7]) it was -21%; in assay [4] (setting [8]), 5%; in assay [4] (at 50.0 µM), 5.35%. Also, the growth inhibition in assay [5] (setting [7]) was -13%; in assay [5] (setting [8]), -19%; in assay [5] (at 50.0 µM) it was 48.8%; in assay [6] (setting [7]), -24%; in assay [6] (setting [8]), -19%; in assay [6] (at 50.0 µM), 10%.
Turning to `COc1ccc(-c2nc(C)[nH]c(=O)c2Cc2c(O)ccc3ccccc23)cc1`, the growth inhibition in assay [1] (setting [7]) was 3%; in assay [1] (setting [8]) it was 50%; in assay [1] (at 50.0 µM) it was 98.5% (active); in assay [2] (setting [7]), -4%; in assay [2] (setting [8]), 4%; in assay [2] (at 50.0 µM), 10.3%. Besides, the growth inhibition in assay [3] (setting [7]) is 1%; in assay [3] (setting [8]) it was 8%; in assay [3] (at 50.0 µM), 97.8% (active); in assay [4] (setting [7]), 4%; in assay [4] (setting [8]), 7%; in assay [4] (at 50.0 µM), 22%. Further, the growth inhibition in assay [5] (setting [7]) is 0%; in assay [5] (setting [8]), 1%; in assay [5] (at 50.0 µM) it was 4.45%; in assay [6] (setting [7]), 2%; in assay [6] (setting [8]), 2%; in assay [6] (at 50.0 µM), 97% (active).
On to `CCCC/C=C(/CCCNCCCC)[Si](C)(C)C`, for which the growth inhibition in assay [1] (setting [7]) was 70% (active); in assay [1] (setting [8]), 97% (active); in assay [1] (at 50.0 µM) it was 91.8% (active); in assay [2] (setting [7]), 72% (active); in assay [2] (setting [8]), 99% (active); in assay [2] (at 50.0 µM), 93.7% (active). Besides, the growth inhibition in assay [3] (setting [7]) is 90% (active); in assay [3] (setting [8]) it was 99% (active); in assay [3] (at 50.0 µM), 94.2% (active); in assay [4] (setting [7]), 73% (active); in assay [4] (setting [8]), 98% (active); in assay [4] (at 50.0 µM), 92.8% (active). Moreover, the growth inhibition in assay [5] (setting [7]) is 90% (active); in assay [5] (setting [8]), 99% (active); in assay [5] (at 50.0 µM), 92.7% (active); in assay [6] (setting [7]), 91% (active); in assay [6] (setting [8]) it was 98% (active); in assay [6] (at 50.0 µM), 91.9% (active).
